# Screens (PubChem)
# Shown are actives, neighbours in structure and some others; about 3.7% of the full set was active somewhere.
# FEN1 inh-1 – human FEN1 inhibition; P39748; Recombinant FEN1 flap cleavage, fluorescence, 15 min; Potency, µM (series often up to 114 µM), for the others: at the top dose activity change, negative = inhibition, actives largely listed as inhibitors; actives 0.35% (n = 390,000); further: potency means the concentration at half of the fitted maximal effect; on the % scale 0 is the no-effect control and ±100 the full control effect; nearly all actives have a fitted effect of over 65% in size
#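 Steps: FEN1 (10 nM) dispensed; compound added by pin tool; 15 min at room temperature; substrate added to 50 nM final; reads at 0 min and 15 min; data normalized and fitted (four-parameter Hill).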
# PI5P4K alpha inh – PI5P4K alpha (human) kinase inhibition; P48426; PI5P4Kalpha enzyme, ADP-Glo luminescence, 60 min; stronger effect = lower value; max response, %; actives 1.2% (n = 330,000); active means max response of -50% or lower; inconclusive means between -30% and -50%; inactive means -30% or higher; further: value at the top dose of about 77 µM; on the % scale 0 is the no-effect control and ±100 the full control effect
#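 ADP-Glo luminescence end-point after a 60 min room-temperature kinase reaction. PI5P4Kalpha and substrate in HEPES pH 7.4 buffer with EGTA, 0.1% CHAPS and 5% DMSO; ATP at 5 microM final.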
# WRN inhibitor – WRN helicase (human) inhibition. Q14191. WRN helicase unwinding, fluorescent forked duplex, kinetic. Potency, µM (highest dose often 114 µM), inactives show at the highest dose activity change, negative = inhibition, usual class: inhibitors. actives 0.46% (n = 360,000); further: potency means the concentration at half of the fitted maximal effect; on the % scale 0 is the no-effect control and ±100 the full control effect; nearly all actives have a fitted effect of over 55% in size
#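 Primary qHTS, 1536-well format. 20 nM WRN + compound, 15 min RT; start with 100 nM forked fluorophore/quencher duplex, 2 mM ATP (final); kinetic read ex 525/em 598 nm.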
# PLK1 PBD inh – blocks phosphopeptide binding to human PLK1 polo-box domain. Potency, µM, without a hit: max response, negative = inhibition, actives largely listed as inhibitors. P53350. Plk1 PBD binding of FITC phosphopeptide, fluorescence polarization. AID 720504. actives 2.8% (n = 360,000); further: potency means the concentration at half of the fitted maximal effect; series mostly up to about 57 µM; on the % scale 0 is the no-effect control and ±100 the full control effect; nearly all actives have a fitted effect of over 65% in size
# VDR inh – blocks the human vitamin D receptor; Potency, µM, for inactives: max response, negative = inhibition, actives largely listed as inhibitors; VDR-SRC2-3 peptide fluorescence polarization, 2 h; actives 0.93% (n = 400,000); AID 504847; P11473; further: potency means the concentration at half of the fitted maximal effect; on the % scale 0 is the no-effect control and ±100 the full control effect
#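 Fluorescence polarization assay measuring small-molecule disruption of VDR binding to the coregulator peptide SRC2-3. Compounds were pin-transferred (23 nl) into the reagent mix and incubated 2 h at room temperature before reading.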
# TCR activator – activates T cell receptor signaling | AID 504894 | 330,000 tested, under 10 active | primary human leukocytes, anti-CD3, IL-2 HTRF, 48 h | Potency, µM (titrated, usually from 9.22 µM), without a hit: at the highest dose activation of IL-2 secretion, actives largely listed as activators; further: % of control where 0% means no effect
#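 1) Mix primary human leukocytes, a-CD3 beads and compound. 2) Incubate 48 hr. 3) Add HTRF IL-2 reagents (a-IL-2-K, a-IL-2-d2).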
# FEN1 inh-2 – confirmation of human FEN1 inhibitors. AID 720498. shares compounds with FEN1 inh-1. actives 79% (n = 880). FEN1 flap cleavage, TAMRA/BHQ2 fluorogenic DNA substrate. Potency, µM, actives largely listed as inhibitors; further: potency means the concentration at half of the fitted maximal effect; nearly all actives have a fitted effect of over 60% in size
# Active calls of the source: *; u = inconclusive; x = not tested or not shown; [ ] = remark or other dose. Unless noted, the call rests on the fitted dose curve; in most records, active means well fitted curve in the direction sought with a large enough effect; inconclusive means small, poorly fitted or top-dose-only effect, or another doubt; inactive means no such curve, though single readings can be large; an effect the other way counts as inactive or inconclusive.
SMILES,FEN1 inh-1,PI5P4K alpha inh,WRN inhibitor,PLK1 PBD inh,VDR inh,TCR activator,FEN1 inh-2
Clc1nc(Nc2ccc(N3CCOCC3)cc2)c2ccccc2n1,-19.1%,-0.5,-6.8%,-9.1%,22.6%,5.6%,x
COc1ccccc1Nc1nc(NCCCN(C)C)nc(N)c1[N+](=O)[O-],56.2µM*,-0.3,79.4µM*,5.9%,-6.9%,8.1%,60.1*
NCCCCNc1ncnc2ccc(-c3ccc4c(c3)OCO4)cc12,x,x,x,x,x,x,30.1*
O=C(NC1CCCCCC1)c1cc2c(Cl)nc3ccccc3c2s1,4.4%,x,x,x,1.8%,x,x
CCCn1nc(C(=O)Nc2nc(-c3ccccn3)cs2)c2ccccc2c1=O,3.1%,4.5,-5.4%,-5.2%,-16.9%,2.0%,x
CN(C)CCCNC(=O)c1ccc(-c2cc(O)c3ncccc3c2)cc1,50.1µM*,x,x,x,-4.6%,-0.3%,u
C=CC[C@H](c1ccc(F)cc1)N(CC(C)C)S(=O)(=O)C=C,-18.7%,x,x,x,x,x,x
CCOC(=O)c1cc(-c2ccccc2)sc1NC(=O)COC,16.3%,2.1,-4.2%,-18.1%,-15.7%,5.4%,x
COc1ccc(C)cc1NC(=O)C(OC(=O)c1cnccn1)c1ccccc1 (stereo unspecified),3.7%,1.5,-5.8%,1.1%,-10.5%,4.7%,x
CN(CCC#N)C(=O)COC(=O)c1c2c(nc3ccccc13)/C(=C/c1ccco1)CC2,50.1µM*,-67.9*,u,-14.8%,-29.5%,-2.7%[46.1 µM],67.5*
CC[C@H](C)[C@H](NC(=O)[C@H](Cc1ccc(O)cc1)NC(=O)[C@@H](NC(=O)[C@H](CCCNC(=N)N)NC(=O)[C@@H](N)CC(=O)O)C(C)C)C(=O)N[C@@H](Cc1cnc[nH]1)C(=O)N1CCC[C@H]1C(=O)N[C@@H](Cc1ccccc1)C(=O)N[C@@H](Cc1cnc[nH]1)C(=O)N[C@@H](CC(C)C)C(=O)N[C@@H](CC(C)C)C(=O)N[C@H](C(=O)N[C@@H](Cc1ccc(O)cc1)C(=O)N[C@@H](CO)C(=O)O)C(C)C,x,x,x,x,0.8%,x,x
O=C(Cc1cnn(-c2ccccc2)c1)c1ccc(O)c(O)c1O,25.1µM*,-24.1,10.6µM*,u,-2.3%,1.7%,33.8*
COc1ccc(CNC(=O)Cc2c(C)c3cc4c(C)coc4c(C)c3oc2=O)cc1,12.1%,x,x,x,3.7%,x,x
NC(N)=Nc1nc(-c2ccccc2)c2ccccc2n1,u,0.5,56.5%,-19.7%,7.0%,-2.4%,u
CC1CCN(c2oc(-c3ccc(OCc4ccccc4Cl)cc3)nc2C#N)CC1,-10.6%,x,x,x,-8.5%,x,x
CC1CC(=O)N(c2ccc(NCCc3ccc(O)cc3)c([N+](=O)[O-])c2)C1=O (stereo unspecified),10.2%,0.1,-11.5%,3.5%,7.6%,-1.5%,x
O=C(NNC(=O)c1cc(O)c(O)c(O)c1)NC1CCCCC1,28.2µM*,-9.3,-8.7%[57.1 µM],u,-3.0%,-5.1%,u
COc1cccc2nc3c(C(=O)NCCN(C)C)cccc3cc12,12.6µM*,-23.2,13.5%[11.6 µM],-5.2%,-5.1%,6.0%,30.1*
CCCn1c2ccccc2c2nc3ccccc3nc21,u,0.9,0.0%[57.1 µM],-5.1%,-13.2%,-3.5%,x
CC(=O)N(\C=C/C=C/C=C1\Sc2ccccc2C1=O)c1ccccc1,u,-66.2*,u,u,u,11.0%,u
CN(C)CCCNc1c2ccccc2nc2ccccc12,11.2µM*,-17.8,u,-10.0%,-7.8%,-0.3%,8.49*
CCn1cc(C(=O)O)c(=O)c2cc(F)c(N/N=C/c3ccccc3)cc21,u,2.2,-31.8%,-2.7%,2.5%,4.7%[46.1 µM],37.9*
O=C(NCc1ccccc1C(F)(F)F)c1cccc2c1C(=O)c1ccc(N3CCC(N4CCCCC4)CC3)cc1S2(=O)=O,x,-8.4,124.2%,7.2%,x,x,75.7*
CNc1ccc(/C=C/c2ccnc3ccccc23)cc1,-35.2%,x,x,x,x,x,x
Cc1c(C)c2cccnc2c2ncccc12,15.8µM*,-3.2,-7.2%[11.6 µM],-7.6%,-6.9%,5.5%,42.6*
SMILES,FEN1 inh-1,PI5P4K alpha inh,WRN inhibitor,PLK1 PBD inh,VDR inh,TCR activator,FEN1 inh-2
O=C1c2ccc3c4c(ccc(c24)C(=O)N1NC(=O)C(F)(F)F)CC3,56.2µM*,x,u,-11.4%,-6.1%,6.1%,60.1*
O=C1CCCC/C1=C/Nc1ccc2c(c1)OCO2,-16.0%,-6.4,-10.5%,-13.8%,-14.9%,0.9%,x
O=S(=O)(Nc1cc(S(=O)(=O)N2CCOCC2)ccc1N1CCOCC1)c1ccc2c(c1)OCCO2,-5.6%,3.6,-6.2%,-5.5%,-5.9%,-1.7%,x
Brc1ccc(C=C2C=c3ccccc3=C2)cc1,-32.6%,x,x,x,x,x,x
CN(C)CCCNc1ncnc2ccc(-c3ccc4c(c3)OCO4)cc12,x,x,x,x,x,x,30.1*
Cc1nc(SCc2ccccc2Cl)c(C#N)c(C)c1C,-3.1%,x,x,x,3.3%,x,x
O=C1NC(=S)S/C1=C\c1cc(Cl)cc(Cl)c1O,u,-58.1*,35.5µM*,u,u,-23.4%,84.9*
O=C1NN(c2ccc(Cl)cc2)C(=O)/C1=C\c1ccc(-c2cccc(C(=O)O)c2)o1,50.1µM*,-69.2*,u,23.8µM*,u,-4.1%,67.5*
COc1ccc(-c2nc3ccccc3s2)cc1NC(=O)COc1cccc(C)c1,u,x,x,x,3.6%,x,x
CCOc1cc(/C=C2\SC(=O)N(c3ccc(O)cc3)C2=O)ccc1O,-2.8%,1.2,-4.7%,39.7%,-6.1%,-1.6%,x
COc1ccc(C(=O)NCC(=O)OCC(=O)N2CCc3ccccc32)cc1,-1.7%,3.0,-4.1%,-9.0%,-15.0%,7.0%,x
CC1=CC2=NC(=O)/C(=C\c3ccc(-c4ccc(Cl)cc4)o3)C(=N)N2O1,x,x,x,x,x,-5.6%[46.1 µM],x
Cc1ccc(C)c(CNC(=O)c2cnc3sc(N4CCCC4)nn3c2=O)c1,-5.7%,x,x,x,-1.1%,x,x
Cc1ccc(C(=O)CCS(=O)(=O)c2ccc(Cl)cc2)cc1,5.6%,4.6,-5.5%,u,u,4.1%,x
COc1ccc(C)cc1S(=O)(=O)N1CCC(C)CC1,-9.8%,x,4.7%,-9.3%,-5.8%,3.0%,x
Nc1cccc2c(O)cc(S(=O)(=O)O)cc12,8.91µM*,-88.5*,u,13.4µM*,12.6µM*,2.3%,42.6*
COc1cc(-c2nnc(COC(=O)c3ccc([N+](=O)[O-])o3)o2)cc(OC)c1OC,x,5.3,10.8%,-17.5%,x,x,8.49*
COc1cc(CN2c3ccc(Br)cc3C(=O)CS2(=O)=O)cc(OC)c1,-2.6%,x,x,x,x,x,x
CCc1cc2c(=O)c(-c3nc4ccccc4n3C)c(COCC(=O)O)oc2cc1O,6.2%,x,-6.0%,-1.5%,13.9%,-3.7%,x
Cc1nc2nc(SCc3c(F)cccc3Cl)nn2c(C)c1Cc1ccccc1,-17.1%,x,x,x,-5.3%,x,x
NC(=S)NN=Cc1ccc(-c2ccc(S(=O)(=O)Nc3ncccn3)cc2)o1,79.4µM*,-55.5*,25.1µM*,29.9µM*,-16.3%,0.7%,23.9*
CC(=O)Nc1cccc(C(=O)NCc2ccc3c(c2)CCN3C(=O)c2ccc(F)cc2)c1,14.9%,x,x,x,9.8%,x,x
Cc1c(C(=O)O)c(O)cc2c1C(=O)c1c(O)c([C@@H]3O[C@H](CO)[C@@H](O)[C@H](O)[C@H]3O)c(O)c(O)c1C2=O,u,u,31.6µM*,-10.2%,10.4%,9.7%,84.9*
O=C1C2C3C=CC(C4CC34)C2C(=O)N1/N=C/c1ccc(-c2cccc([N+](=O)[O-])c2)o1 (stereo unspecified),-0.9%,-20.9,-3.8%,-8.1%,-8.1%,-25.6%[46.1 µM],x
